A short description of assay [1]: qHTS RealTime-Glo MT Cell Viability Assay in HEK293 cells - 0 hour (AID 1224880). Also: top concentration of the series differs between compounds; nearly all actives have a fitted effect of over 45% in size. A digest of the protocol: (§1)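 Real-time viability in HEK293: signal arises when living cells convert a prosubstrate for NanoLuc in the medium, so luminescence tracks viable cell number. Compound (23 nL, DMSO) added 5 h post-seeding; kinetic reads at 0–40 h, 37 C.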
Background: qHTS replaces the single test concentration by a dilution series.

Assay [2] can be described thus: A CellTox Green Cytotoxicity Assay to monitor cytotoxicity in HEK293 cells - 32 hour (AID 1224881). Also: nearly all actives have a fitted effect of over 40% in size. In short, it runs like this:
(§2)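 Cells (HEK293, 600/well) and dye reagent are dispensed together. After 5 h at 37 C, 23 nL compound is pinned in. Plates stay at 37 C for 40 h with fluorescence read at 0h, 8h, 16h, 24h, 32h and 40h.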

The nature of assay [3]: A CellTox Green Cytotoxicity Assay to monitor cytotoxicity in HepG2 cells - 0 hour (AID 1224882). Also: nearly all actives have a fitted effect of over 35% in size. In short, it runs like this: (§3)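 Cells and non-lytic dye reagent are dispensed together (600 HepG2 cells/well) and incubated 5 h before DMSO compound transfer. Kinetic fluorescence is then recorded in the same wells during 40 h at 37 C.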
The nature of assay [4]: A CellTox Green Cytotoxicity Assay to monitor cytotoxicity in HepG2 cells - 32 hour (AID 1224883). Also: nearly all actives have a fitted effect of over 50% in size. In short, it runs like this: as §3
Assay [5] is described as follows: A CellTox Green Cytotoxicity Assay to monitor cytotoxicity in HEK293 cells - 8 hour (AID 1224884). Also: nearly all actives have a fitted effect of over 35% in size. A digest of the protocol: as §2
Assay [6] in a line: qHTS RealTime-Glo MT Cell Viability Assay in HepG2 cells - 16 hour (AID 1224885). Also: nearly all actives have a fitted effect of over 50% in size. In short, it runs like this:
(§4)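 HepG2 suspension premixed with RealTime-Glo reagents is plated at 600 cells per well and left 5 h at 37 C/5% CO2. Compounds in DMSO then go in, and bioluminescence reflecting viable cell number is recorded over 40 h.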

Assay [7] is described as follows: qHTS RealTime-Glo MT Cell Viability Assay in HEK293 cells - 8 hour (AID 1224887). Also: top concentration of the series differs between compounds; nearly all actives have a fitted effect of over 50% in size. In short, it runs like this:
as §1

The nature of assay [8]: A CellTox Green Cytotoxicity Assay to monitor cytotoxicity in HEK293 cells - 16 hour (AID 1224888). Also: nearly all actives have a fitted effect of over 35% in size. In short, it runs like this: as §2
A short description of assay [9]: qHTS RealTime-Glo MT Cell Viability Assay in HepG2 cells - 0 hour (AID 1224889). Also: nearly all actives have a fitted effect of over 50% in size. A digest of the protocol: as §4
Assay [10] in a line: A CellTox Green Cytotoxicity Assay to monitor cytotoxicity in HepG2 cells - 8 hour (AID 1224890). Also: nearly all actives have a fitted effect of over 45% in size. In short, it runs like this: as §3
Assay [11] is described as follows: qHTS assay to identify small molecule antagonists of the estrogen receptor alpha (ER-alpha) signaling pathway using the BG1 cell line in the presence of 0.1 nM 17-beta-estradiol - cell viability counter screen (AID 1259241). Also: nearly all actives have a fitted effect of over 40% in size. In short, it runs like this:
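Cytotoxicity counter-screen: live-cell protease activity measured by fluorescence (30 min reagent step) in the same wells. Cells were VM7Luc4E2 with endogenous ER-alpha and ERE-driven luciferase, treated 22 hr at 37C alongside 0.1 nM 17beta-estradiol final.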

The nature of assay [12]: qHTS assay to identify small molecule antagonists of the androgen receptor (AR) signaling pathway using the MDA cell line in the presence of 0.5 nM R1881 - cell viability counter screen (AID 1259242). Also: nearly all actives have a fitted effect of over 45% in size. A digest of the protocol: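 Steps: plate MDA-kb2 cells, rest 5 hr at 37C without CO2; pin in compounds in DMSO; add R1881 to 0.5 nM final; incubate 16 hr; add CellTiter-Fluor, 30 min; read fluorescence.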

Assay [13] is described as follows: qHTS assay to identify small molecule HDAC inhibitors (AID 1259364). Also: potency is read from the fitted curve at half-maximal effect.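 Also: wild-type HCT-116 cells with endogenous class I/II HDAC activity; nearly all actives have a fitted effect of over 45% in size.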 In short, it runs like this:
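Cells (HCT-116, wild type) are seeded at 1,500 per well, incubated overnight, treated with compound in DMSO for 2 hr, then developed with HDAC-Glo I/II reagent for 30 min at room temperature.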

A short description of assay [14]: qHTS assay to identify small molecule HDAC inhibitors - cell viability counter screen (AID 1259365). In short, it runs like this:
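CellTiter-Glo luminescence (30 min, room temperature) reported viability after a 2 h compound exposure at 37 C. Cells: wild-type HCT-116, 1,500 per well, seeded the night before.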

Assay [15] in a line: qHTS assay to identify small molecule agonists of the sonic hedgehog signaling (Shh) pathway - cell viability counter screen (AID 1259366). Also: nearly all actives have a fitted effect of over 50% in size. In short, it runs like this: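 Cytotoxicity counter screen: CellTiter-Fluor reagent added after 23 h compound exposure, then 1 h at 37C and fluorescence read. Cells were 3T3 Gli1-Luc, seeded 2,000 per well and dosed 4 h post-plating.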
Assay [16] is described as follows: qHTS assay to identify small molecule antagonists of the sonic hedgehog signaling (Shh) pathway - cell viability counter screen (AID 1259367). Also: nearly all actives have a fitted effect of over 55% in size. In short, it runs like this: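 Cytotoxicity was assessed in parallel with Shh reporter activity by measuring live-cell protease fluorescence (CellTiter-Fluor) in NIH/3T3 cells stably carrying Gli1-Luc, treated with compound under conditioned medium stimulation for 23 hr plus 1 hr reagent incubation.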

Assay [17] in a line: qHTS RealTime-Glo MT Cell Viability Assay in HEK293 cells - 24 hour (AID 1224886). A digest of the protocol: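 Reads taken at 0, 8, 16, 24, 32 and 40 h from the same wells. HEK293 cells (600/well) carried RealTime-Glo reagents from seeding, with compound added after a 5 h settle at 37 C.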
The target of assay [18] is Estrogen receptor (Homo sapiens) (UniProt P03372). Description: qHTS assay to identify small molecule antagonists of the estrogen receptor alpha (ER-alpha) signaling pathway using the BG1 cell line in the presence of 0.1 nM 17-beta-estradiol (AID 1259244). Also: nearly all actives have a fitted effect of over 50% in size. A digest of the protocol:
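Antagonist mode: compounds in DMSO are pinned onto VM7Luc4E2 reporter cells, 0.1 nM final 17beta-estradiol is added, and after 22 h at 37C luciferase luminescence is measured with ONE-Glo.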

The nature of assay [19]: qHTS assay to identify small molecule phospholipidosis (PLD) inducers (AID 1259344; active = well fitted curve in the direction sought with a large enough effect; an effect the other way counts as inactive or inconclusive). In short, it runs like this:
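Cells (HepG2, 900 per well) attach for 4 h, receive LipidTOX Red and compound together, incubate 24 h at 37 C, are fixed 30 min with paraformaldehyde/Hoechst, then imaged at one site per well.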

Each structure is given as a SMILES string. Unmarked numbers belong to inactive results. Inconclusive results are not listed. Activity calls are given as the source filed them. Unless noted, calls follow the shape of the dose curve; as a rule, active = well fitted curve in the direction sought with a large enough effect in the repeat runs; inconclusive = weak or mixed curves; inactive = no such curve, though single readings can be large; an effect the other way counts as inactive or inconclusive.

Estrogen receptor (Homo sapiens), sequence (P03372 whole entry, looked up): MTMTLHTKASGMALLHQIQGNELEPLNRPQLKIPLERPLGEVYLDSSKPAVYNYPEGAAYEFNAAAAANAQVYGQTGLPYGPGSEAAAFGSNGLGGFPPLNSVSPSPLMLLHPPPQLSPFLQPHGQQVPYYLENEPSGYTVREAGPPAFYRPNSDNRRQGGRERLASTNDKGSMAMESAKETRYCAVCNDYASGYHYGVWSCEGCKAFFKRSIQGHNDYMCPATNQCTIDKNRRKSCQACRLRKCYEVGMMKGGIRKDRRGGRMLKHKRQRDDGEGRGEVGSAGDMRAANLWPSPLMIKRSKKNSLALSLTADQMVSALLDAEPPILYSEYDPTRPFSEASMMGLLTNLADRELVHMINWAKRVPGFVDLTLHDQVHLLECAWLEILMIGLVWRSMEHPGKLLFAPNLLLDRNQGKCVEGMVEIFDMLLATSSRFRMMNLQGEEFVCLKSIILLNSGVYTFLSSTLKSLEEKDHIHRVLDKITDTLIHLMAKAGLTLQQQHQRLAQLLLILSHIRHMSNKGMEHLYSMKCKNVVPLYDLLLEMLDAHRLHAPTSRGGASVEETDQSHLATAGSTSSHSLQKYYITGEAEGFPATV

As to `Cc1ccc(N)cc1[N+](=O)[O-]`, the compound was classed as inactive in assay [1], in [6], in assay [11], in assay [12], in [14] and in [16]. The Potency entry in [2], in assay [3], in assay [4], in assay [5], in assay [7] and in [8] was “inactive” in each case. The Potency result in assay [9], in assay [10], in assay [13] and in [15] was “inactive” throughout.
Turning to `CC(C)COC(=O)c1ccccc1O`, the outcome in assay [1], in assay [6], in assay [11], in [12], in [18] and in assay [14] was inactive. The outcome in assay [16] was inactive. The Potency entry in [2], in assay [3], in assay [4], in assay [5], in [17] and in assay [7] was “inactive” each time. The Potency entry in assay [8], in assay [10], in assay [13] and in assay [15] was “inactive” in each case.
As for `Oc1ccc2c(c1)OC[C@@H](N1CCC(O)(c3ccc(F)cc3)CC1)[C@H]2O`, the compound was classed as inactive in assay [1], in assay [11], in assay [12], in assay [14] and in assay [16]. Further, the Potency entry in assay [2], in assay [3], in assay [4], in [5], in assay [17] and in assay [7] was “inactive” throughout. In addition, the Potency entry in [8], in assay [9], in assay [10] and in assay [15] was “inactive” throughout. For the same compound, the Potency in assay [13] is 2370 nM (active).
Take `OCc1ccccn1`: the compound was classed as inactive in [1], in [11], in [12], in assay [14] and in assay [16]. Besides, the Potency result in assay [2], in assay [3], in [4], in assay [5], in [17] and in assay [7] was “inactive” throughout. The Potency entry in assay [8], in assay [9], in [10], in [19], in [13] and in [15] was “inactive” throughout.
For `C=CC(=O)N1CCOCC1`, the compound was classed as inactive in assay [1], in assay [6], in [11], in assay [12], in assay [14] and in assay [16]. Further, the Potency entry in assay [2], in assay [3], in assay [4], in [5], in assay [17] and in [7] was “inactive” each time. In addition, the Potency entry in assay [8], in assay [9], in assay [10] and in [15] was “inactive” in each case.
`CN(C)CCOC(c1ccc(Cl)cc1)c1ccccn1` (stereo unspecified): the compound was called inactive in assay [1], in assay [11], in [12], in [18], in assay [14] and in assay [16]. For the same compound, the Potency entry in assay [2], in assay [3], in assay [4], in assay [5], in [17] and in assay [7] was “inactive” each time. Also, the Potency entry in [8], in [9], in [10], in [19], in assay [13] and in assay [15] was “inactive” throughout.
Consider `Nc1cc(N)cc(C(=O)O)c1`, for which the compound was called inactive in assay [1], in assay [6], in assay [11], in assay [12], in assay [18] and in [16]. The Potency entry in [2], in assay [3], in assay [4], in assay [5], in assay [7] and in assay [8] was “inactive” throughout. Also, the Potency result in [9], in [10], in assay [13] and in assay [15] was “inactive” in each case.

The values are drawn from PubChem BioAssay (Tox21).
